Several values for one entry are separate records, joined by “and”; a condition that tells them apart may be missing. Equal values may be shown once. About 2,000 (36%) of roughly 5,500 compounds were called active. Another 18% or so got no clear call; they are omitted. No stated cut-off is given here; in the data, active means normalized growth mostly below about 0.91 (no sharp cut-off); inconclusive means no clear call, values can overlap the other calls; inactive means mostly above about 0.92. Some of the results follow.
Assay: chemical genetic growth profiling, strain panel (AID 1159580);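 further: tested at 20 µM; growth read once vehicle control cultures reached saturation at 30 °C; 1 = growth at the plate median or of vehicle wells; lower values mean less growth of the strain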
Conditions: growth OD

Measured: normalized growth

CCCCNc1ccc(C(=O)OCCN(C)C)cc1
inactive: S. cerevisiae deletion strains, locus YJR075W, strain HOC1, active compounds read low 1.02 | S. cerevisiae deletion strains, locus YKL009W, strain mrt4, active compounds read low 1.02 | S. cerevisiae deletion strains, locus YKL068W, active compounds read low 1.01 | S. cerevisiae deletion strains, locus YKL085W, strain MDH1 (second series), active compounds read low 1.01 | S. cerevisiae deletion strains, locus YKL085W, strain MDH1, active compounds read low 1.01 | S. cerevisiae deletion strains, locus YKL160W, strain elf1, active compounds read low 1.03 | S. cerevisiae deletion strains, locus YKL190W, strain CNB1, active compounds read low 1.01 | S. cerevisiae deletion strains, locus YKR001C, strain vps1, active compounds read low 1.01 | S. cerevisiae deletion strains, locus YKR026C, strain gcn3, active compounds read low 1.01 | S. cerevisiae deletion strains, locus YKR091W, strain srl3, active compounds read low 1.01 | S. cerevisiae deletion strains, locus YLL001W, strain dnm1, active compounds read low 1 | S. cerevisiae deletion strains, locus YLL026W, active compounds read low 1.01 | S. cerevisiae deletion strains, locus YLL041C, strain sdh2, active compounds read low 0.998 | S. cerevisiae deletion strains, locus YLR027C, strain aat2, active compounds read low 1.01 | S. cerevisiae deletion strains, locus YLR039C, strain RIC1, active compounds read low 1.14 | S. cerevisiae deletion strains, locus YLR058C, strain SHM2, active compounds read low 1.01 | S. cerevisiae deletion strains, locus YLR102C, strain apc9, active compounds read low 1.02 | S. cerevisiae deletion strains, locus YLR113W, strain HOG1, active compounds read low 0.982 | S. cerevisiae deletion strains, locus YLR221C, strain rsa3, active compounds read low 0.975 | S. cerevisiae deletion strains, locus YLR258W, strain gsy2, active compounds read low 1.02 | S. cerevisiae deletion strains, locus YLR262C, strain YPT6 (second series), active compounds read low 1.05 | S. cerevisiae deletion strains, locus YLR262C, strain YPT6, active compounds read low 1.13 | S. cerevisiae deletion strains, locus YLR268W, strain sec22, active compounds read low 1.04 | S. cerevisiae deletion strains, locus YLR320W, strain mms22, active compounds read low 0.988 | S. cerevisiae deletion strains, locus YLR330W, strain CHS5, active compounds read low 1 | S. cerevisiae deletion strains, locus YLR342W, strain FKS1 (second series), active compounds read low 1 | S. cerevisiae deletion strains, locus YLR342W, strain FKS1, active compounds read low 1.02 | S. cerevisiae deletion strains, locus YLR357W, strain rsc2, active compounds read low 1.13 | S. cerevisiae deletion strains, locus YLR370C, strain arc18, active compounds read low 1.01 | S. cerevisiae deletion strains, locus YLR371W, strain rom2, active compounds read low 1.02 | S. cerevisiae deletion strains, locus YLR384C, strain iki3, active compounds read low 1.02 | S. cerevisiae deletion strains, locus YLR418C, strain cdc73, active compounds read low 1.01 | S. cerevisiae deletion strains, locus YML016C, strain PPZ1, active compounds read low 1 | S. cerevisiae deletion strains, locus YML032C, strain rad52, active compounds read low 1.02 | S. cerevisiae deletion strains, locus YML120C, strain ndi1, active compounds read low 0.995 | S. cerevisiae deletion strains, locus YML124C, strain tub3, active compounds read low 1.02 | S. cerevisiae deletion strains, locus YMR058W, strain fet3, active compounds read low 1.02 | S. cerevisiae deletion strains, locus YMR078C, strain ctf18, active compounds read low 1.02 | S. cerevisiae deletion strains, locus YMR125W, strain sto1, active compounds read low 1.05 | S. cerevisiae deletion strains, locus YMR129W, active compounds read low 1.01 | S. cerevisiae deletion strains, locus YMR205C, strain PFK2, active compounds read low 1.02 | S. cerevisiae deletion strains, locus YMR223W, strain ubp8, active compounds read low 1.01 | S. cerevisiae deletion strains, locus YMR231W, strain pep5, active compounds read low 1.02 | S. cerevisiae deletion strains, locus YMR307W, strain GAS1, active compounds read low 0.943 and 1.02 | S. cerevisiae deletion strains, locus YNL067W, strain RPL9B, active compounds read low 1.01 | S. cerevisiae deletion strains, locus YNL071W, strain lat1, active compounds read low 1.02 | S. cerevisiae deletion strains, locus YNL128W, strain TEP1, active compounds read low 1.02 | S. cerevisiae deletion strains, locus YNL153C, strain GIM3, active compounds read low 1 | S. cerevisiae deletion strains, locus YNL175C, strain NOP13, active compounds read low 1.01 | S. cerevisiae deletion strains, locus YNL183C, strain NPR1, active compounds read low 0.93 | S. cerevisiae deletion strains, locus YNL197C, strain WHI3, active compounds read low 0.982 | S. cerevisiae deletion strains, locus YNL209W, strain ssb2, active compounds read low 1.02 | S. cerevisiae deletion strains, locus YNL224C, strain SQS1, active compounds read low 0.99 | S. cerevisiae deletion strains, locus YNL233W, strain BNI4, active compounds read low 1 | S. cerevisiae deletion strains, locus YNL250W, strain rad50, active compounds read low 0.998 | S. cerevisiae deletion strains, locus YNL271C, strain bni1, active compounds read low 1.01 | S. cerevisiae deletion strains, locus YNL298W, strain CLA4, active compounds read low 1.02 | S. cerevisiae deletion strains, locus YNL307C, strain MCK1, active compounds read low 1.02 | S. cerevisiae deletion strains, locus YNL322C, strain KRE1 (second series), active compounds read low 1.01 | S. cerevisiae deletion strains, locus YNL322C, strain KRE1, active compounds read low 1.01 and 1.02 | S. cerevisiae deletion strains, locus YNR049C, strain mso1, active compounds read low 1.02 | S. cerevisiae deletion strains, locus YNR052C, strain pop2, active compounds read low 1.01 | S. cerevisiae deletion strains, locus YOL006C, strain TOP1, active compounds read low 0.943 | S. cerevisiae deletion strains, locus YOL012C, strain htz1 0.973 | S. cerevisiae deletion strains, locus YOL147C, strain pex11, active compounds read low 1.02 | S. cerevisiae deletion strains, locus YOR001W, strain rrp6, active compounds read low 0.954 | S. cerevisiae deletion strains, locus YOR061W, strain CKA2, active compounds read low 1 | S. cerevisiae deletion strains, locus YOR069W, strain VPS5, active compounds read low 1.01 | S. cerevisiae deletion strains, locus YOR070C, strain gyp1, active compounds read low 1 | S. cerevisiae deletion strains, locus YOR080W, strain dia2, active compounds read low 1 | S. cerevisiae deletion strains, locus YOR083W, strain WHI5 (second series), active compounds read low 0.999 | S. cerevisiae deletion strains, locus YOR083W, strain WHI5, active compounds read low 1.02 | S. cerevisiae deletion strains, locus YOR106W, strain vam3, active compounds read low 1.04 | S. cerevisiae deletion strains, locus YOR136W, strain idh2, active compounds read low 1.02 | S. cerevisiae deletion strains, locus YOR144C, strain elg1, active compounds read low 1.01 | S. cerevisiae deletion strains, locus YOR184W, strain ser1, active compounds read low 1.04 | S. cerevisiae deletion strains, locus YOR231W, strain MKK1, active compounds read low 0.995 | S. cerevisiae deletion strains, locus YOR265W, strain rbl2, active compounds read low 1.02 | S. cerevisiae deletion strains, locus YOR270C, strain vph1, active compounds read low 0.988 | S. cerevisiae deletion strains, locus YOR290C, strain snf2, active compounds read low 1.06 | S. cerevisiae deletion strains, locus YOR316C, strain cot1, active compounds read low 1.02 | S. cerevisiae deletion strains, locus YPL051W, strain arl3, active compounds read low 1.03 | S. cerevisiae deletion strains, locus YPL055C, strain LGE1, active compounds read low 1.02 | S. cerevisiae deletion strains, locus YPL078C, strain atp4, active compounds read low 1.04 | S. cerevisiae deletion strains, locus YPL106C, strain sse1, active compounds read low 1.05 | S. cerevisiae deletion strains, locus YPL240C, strain hsp82, active compounds read low 0.998 | S. cerevisiae deletion strains, locus YPL241C, strain CIN2, active compounds read low 1 | S. cerevisiae deletion strains, locus YPL256C, strain CLN2, active compounds read low 0.964 | S. cerevisiae deletion strains, locus YPR119W, strain clb2, active compounds read low 1.01 | S. cerevisiae deletion strains, locus YPR141C, strain kar3, active compounds read low 1.02 | S. cerevisiae deletion strains, locus YPR163C, strain tif3, active compounds read low 1.02 | S. cerevisiae deletion strains, locus YPR167C, strain met16, active compounds read low 1.02 | S. cerevisiae deletion strains, strain wtn01, active compounds read low 1.04 | S. cerevisiae strains, strain wild type, active compounds read low 1
active: S. cerevisiae deletion strains, locus YNL248C, strain rpa49, active compounds read low 1.13 [resistant]
